# From the supplement of paper PMC3484114
# ± gives the standard deviation.
# Test system: OVCAR-3-derived ovarian cancer stem-like cells (spheroids)
# Assay: cell growth relative to untreated control; higher = more growth (less inhibition)
# Details: 2.29 µM; 96 h
# Summary of the method: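 After trypsin dissociation, OVCAR-3 spheroid-derived stem-like cells were placed in ultra-low attachment 96-well plates at 50,000 cells/mL in stem cell medium and preincubated for 24 h. Treatment at 2.29 uM followed for 96 h at 37°C, 5% CO2, with 4 replicate wells per compound. A 4 h TOX8 resazurin fluorescence read (ex 560/em 590 nm) gave viability, from which percent growth relative to untreated wells was derived after blank subtraction and Grubbs outlier removal.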
row,Compound,cell growth
1,Cc1nc(-n2nc(-c3ccccc3)cc2-c2ccccc2)sc1C(=O)/C=C/c1ccc(Cl)c(Cl)c1,109 ± 25%
2,C=C(C#N)C(=O)OCC(CC)CC.C=C(C#N)C(=O)OCC(CC)CC.CS(C)=O.CS(C)=O.Nc1c(N=Nc2ccc(-c3ccc(N=Nc4cc(S(=O)(=O)[O-])c5ccccc5c4N)cc3)cc2)cc(S(=O)(=O)[O-])c2ccccc12.[Pt+2],107 ± 14%
3,Cc1ccc(Cl)c2c(N=Nc3ccccc3[N+](=O)[O-])c(O)[nH]c12,107 ± 34%
4,CCOc1ccccc1NC(=O)CC1Sc2ccccc2NC1=O (stereo unspecified),70.6 ± 14%
5,CSCC(CO)NC(=O)/C=C/c1c(C)[nH]c(=O)[nH]c1=O (stereo unspecified),82.8 ± 9.5%
6,CC(C)c1ccc2nc3ccc(C(=O)NCCN(C)C)cn3c(=O)c2c1,79.4 ± 21%
7,Cc1nc2c(o1)C(=O)c1ccccc1C2=Nc1ccccc1,123 ± 56%
8,COc1cc2c(c(O)c1OC)-c1c(cc(OC)c(OC)c1OC)C[C@@H](C)[C@@H](C)C2,82 ± 20%
9,CN(C)c1cccc(F)c1C(=O)NC(=O)Nc1ccc(Cl)cc1,102 ± 28%
10,CC(C)(C)OC(=O)NC(Cc1ccccc1)C(=O)OCN1C(=O)C2C3C=CC(C2C1=O)C1C2C(=O)N(COC(=O)C(Cc4ccccc4)NC(=O)OC(C)(C)C)C(=O)C2C31 (stereo unspecified),109 ± 26%
11,O=C([O-])c1cc(I)cc(I)c1O.O=C([O-])c1cc(I)cc(I)c1O.[Mn+2],77.4 ± 10%
12,COc1ccc2c(c1[N+](=O)[O-])CC[C@@H]1[C@@H]2CC[C@]2(C)C(=O)CC[C@@H]12,152 ± 33%
13,O=C1C=C(Nc2ccccc2C(=O)CC(=O)C(=O)Nc2ccc(Cl)c(Cl)c2)c2ccccc2C1=O,79.6 ± 13%
14,COC(=O)c1ccccc1OCc1cc(=O)oc2ccc(C)cc12,115 ± 20%
15,O=C1Cc2c(-c3ccccc3)cc(-c3cccc(Cl)c3)nc2-c2ccccc2N1,99.6 ± 21%
16,COc1cc2c3c(n(C)c(=O)c2cc1OC)-c1cc2c(cc1C3=O)OCO2,101 ± 38%
17,COCC(=O)OC1CCn2c1nc1c2C(=O)C(C)=C(NC(C)=O)C1=O (stereo unspecified),76.1 ± 12%
18,O=C1C(CN2CCCCC2)CCCC1CN1CCCCC1 (stereo unspecified),62.5 ± 28%

row,Compound,cell growth
1,CCN(CC)CCNc1ccc(CO)c2sc3ccccc3c(=O)c12,99 ± 39%
2,NC(=S)NN=Cc1ncccc1O,95.3 ± 16%
3,COc1ccc(/C(=N/O)C(c2ccc(OC)cc2)C2C(=O)Oc3ccccc32)cc1 (stereo unspecified),73.1 ± 14%
4,CC1(C)N=C(N)N=C(N)N1c1ccc(CCCCc2ccc(Cl)cc2Cl)cc1,51.5 ± 9.2%
5,OCCNCCN1CCN(CCCN2c3ccccc3Sc3ccc(C(F)(F)F)cc32)CC1,126 ± 42%
6,Cc1ccc(C)c(NC(=O)C(=O)C(C(=O)c2ccc3ccccc3c2)C2OC(=O)c3ccccc32)c1 (stereo unspecified),121 ± 78%
7,Nc1ccc(N)c2c1C(=O)c1ccccc1C2=O,97.9 ± 12%
8,COC(=O)c1c[nH]c2c1-c1cc(C(=O)OCc3ccccc3)n(S(=O)(=O)c3ccc(C)cc3)c1C(=O)C2=O,20.9 ± 3.5%
9,COc1cc(OC)c2c(C)cc(=O)oc2c1,108 ± 32%
10,CCCC[S+]([O-])CC(CO)NC(=O)/C=C\c1c(C)[nH]c(=O)[nH]c1=O (stereo unspecified),105 ± 28%
11,CO[C@H]1/C=C\C=C(/C)C(=O)NC2=CC(=O)C(N)=C(C[C@@H](C)C[C@H](OC)[C@H](O)[C@@H](C)/C=C(\C)[C@@H]1OC(N)=O)C2=O,29.6 ± 4.9%
12,CCC1CN2CCc3cc(OC)c(OC)cc3C2CC1CC1c2cc(OC)c(OC)cc2CCN1C(=O)C1CCCN1C(=O)OCc1ccccc1 (stereo unspecified),122 ± 21%
13,COc1ccc(/C=C/c2cc(O)cc(O[C@@H]3O[C@H](CO)[C@@H](O)[C@H](O)[C@H]3O)c2)cc1O,106 ± 26%
14,CC1OC1C(=O)C1(O)C(C)C(O)C23OC2(C(O)c2c(O)cccc2C3=O)C1O (stereo unspecified),23.6 ± 6.9%
15,CCC12C[N+]3([O-])CCc4c([nH]c5ccccc45)C(C(=O)OC)(c4cc5c(cc4OC)N(C)C4C(O)(C(=O)OC)C(OC(C)=O)C6(CC)C=CCN7CCC54C76)CC(C3)C1O2 (stereo unspecified),27.9 ± 4.2%
16,C=C(C)[C@@H]1CC[C@]2(CO)CC[C@]3(C)[C@H](CC[C@@H]4[C@@]5(C)CC[C@H](O)C(C)(C)[C@@H]5CC[C@]43C)[C@@H]12,90 ± 24%
17,Cc1ccccc1NC(=O)C(=O)C(C(=O)c1ccccc1F)C1OC(=O)c2ccccc21 (stereo unspecified),94.9 ± 13%
18,CC[C@]1(O)C[C@@H]2CN(CCc3c([nH]c4ccccc34)[C@@](C(=O)OC)(c3cc4c(cc3OC)N(C)[C@H]3[C@@](O)(C(=O)OC)[C@H](OC(C)=O)[C@]5(CC)C=CCN6CC[C@]43[C@@H]65)C2)C1,49.1 ± 11%
